# hgDAF-12 ag: hgDAF-12 agonism, primary luciferase screen; AID 687014; 1.8% of 370,000 active; HEK293 GAL4-hgDAF12 UAS-luciferase reporter, agonist luminescence; normalized to butyrate control; activation, % at 6.8 µM;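 active = activation above a cutoff set at the mean of all screened compounds plus 3 SD, cut at about 10% in these data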;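 also: 0% = DMSO wells and 100% = sodium butyrate wells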
# ssDAF-12 act: activators of S. stercoralis DAF-12 nuclear receptor | activation, % at 6.8 µM | 1% of 370,000 active | HEK293 ssDAF-12/GRIP1 lit1-tk-luc reporter, luminescence; % of 3 µM dafachronic acid response | AID 652126;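 active = activation above the mean over all tested compounds plus 3 SD, cut at about 0.9% in these data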;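 also: 0% = DMSO-only wells and 100% = 3 µM delta7-dafachronic acid wells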
# hcDAF12 agonist: H. contortus DAF-12 activation, primary screen; HEK293 hcDAF-12 lit1-tk-luc reporter, luminescence; 0% DMSO, 100% Δ7-dafachronic acid; AID 652067; activation, % at 6.8 µM; 1.4% of 370,000 active;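 active = activation above the mean of all tested compounds plus 3 SD, cut at about 5.5% in these data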;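 also: 100% = response to 3 µM Δ7-dafachronic acid high control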
# DAX1 inh-1: NR0B1 (DAX1) inhibition | HEK293 Gal4-DAX1 luciferase reporter, luminescence | inhibition, % at 6.75 µM | 0.99% of 340,000 active;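 active = inhibition above the mean over all tested compounds plus 3 SD, cut at about 4.2% in these data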;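 also: 0% = DAX1-transfected cells with DMSO and 100% = empty-vector control cells with DMSO; inhibition shows as a rise in luminescence from relieved DAX1 repression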
# DAX1 inh-2: blocks DAX1 repression of SF-1 activated StAR promoter; inhibition, % at 6.8 µM; 1.1% of 370,000 active; HEK293T StAR-luciferase reporter, SF-1/DAX-1 repression relief;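 active = inhibition above the mean over all tested compounds plus 3 SD, cut at about 3.6% in these data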;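 also: 0% = DAX-1 cells with DMSO and 100% = cells lacking DAX-1 with DMSO; higher inhibition means more luminescence from relief of DAX-1 repression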
# Wee1 stabilizer: blocks degradation of human Wee1 kinase. P30291. HeLa Luc-Wee1K328M stability, luciferase luminescence; 100% = proteasome inhibitor MG132 effect. reporter increase, % at 5 µM. 1.2% of 220,000 active. AID 1321;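 active = activation above the mean of all tested compounds plus 3 SD, set per screening run, cut at about 8.8% in these data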;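 also: cells exposed to compound for 20 h before luminescence read; 0% = DMSO alone and 100% = MG132 at 30 µM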
# An asterisk follows results filed as active; . = no result given. The list is not random: actives were taken first. Their share in the collection is about 4.6%.
SMILES,hgDAF-12 ag,ssDAF-12 act,hcDAF12 agonist,DAX1 inh-1,DAX1 inh-2,Wee1 stabilizer
O=C(COc1ccc(Cl)cc1)NNC(=O)c1ccc2c(=O)n3c(nc2c1)CCC3,-2,-1,0,-1,4.1*,.
CC(=O)Nc1ccc(NCCc2cccs2)cc1,-2,-1,-1,.,0,.
CC1(C)CC(NC(=O)c2ccc(Cl)cc2Cl)CC(C)(C)N1,-1,-1,-3,3,0,.
Cc1ccc2nc(C3CCCCC3)c(Cc3ccsc3)n2c1,2,-1,0,.,-1,.
N/C(=N\OC(=O)c1cccc(Cl)c1)c1cccnc1,11*,0,5,2,1,2
CN1CCN(S(=O)(=O)c2cccc(C#N)c2)C(c2ccccc2)C1 (centres undefined),1,-1,-1,-1,1,.
CC(=O)Nc1cc(NC(C)=O)c(N=Nc2ccccc2)cc1C,1,-2,-2,4.7*,0,1
C[C@H](O)[C@@H]1CN2CCc3ccc(N4CCOCC4)cc3[C@@H]2C[C@@H]1N(C)C(=O)c1ccco1,3,-1,0,.,0,.
COc1ccc(O)c(/C=N/n2c(-c3ccco3)csc2=Nc2cccnc2)c1,0,-1,0,0,0,0
COc1ccccc1CNC(=O)c1ccc(NC2=NC3CS(=O)(=O)CC3S2)cc1 (centres undefined),10*,-1,1,0,0,.
Cc1c(Cl)cccc1NC(=O)COC(=O)c1ccc(CN2CCCC2=O)cc1,0,-1,-1,2,1,.
COC(=O)c1ccc(NC(=S)Nc2ccc(O)cc2)cc1,-1,0,0,0,-1,1
OC(c1ccc(F)cc1)c1ncc(-c2ccccc2F)[nH]1 (centres undefined),11*,0,2,.,3,.
CCCc1nnc(NC(=O)CCC(=O)N2CCN(S(=O)(=O)c3ccc(C)cc3)CC2)s1,0,1.1*,-2,-2,-1,0
CCN(CC(=O)NCc1cccs1)C(=O)c1ccc(NS(=O)(=O)c2cccc([N+](=O)[O-])c2)cc1,0,-1,1,4.8*,1,.
Nc1c(Cl)ncnc1N/N=C/c1cccnc1,-1,-1,1,5.0*,0,-2
CCC1CCCCN1CC(=O)c1c(C)[nH]c2cc(C)ccc12 (centres undefined),0,-1,5.8*,4,0,.
C/C(=N\NC(=O)C1CCCC1)c1ccc(Cl)c(Cl)c1,2,-1,2,1,1,.
N#CCC[C@H]1CC[C@]2(CCCN(S(=O)(=O)c3ccccc3)C2)O1,1,0,-1,.,0,.
O=C(CSc1nnc(-c2ccncc2)n1-c1ccccc1)Nc1cccc2ccccc12,0,-2,0,.,0,.
CCc1noc2cc(-c3ccccc3)n(C)c(=O)c12,13*,0,3,.,3,.
N#C/C(=C/c1ccc(N2CCCCC2)o1)c1cccc(F)c1,-4,0,-1,1,4.4*,1
COc1ccc(C(=O)NNC(=O)c2ccncc2)cc1,0,-1,-4,-1,0,3
Cc1cc(C)c(NC(=O)CN(C)C(=O)CCN2C(=O)C3CCCCC3C2=O)c(C)c1 (centres undefined),-3,-1,1,-1,1,.
Cn1c(=O)c(=O)n(C)c2cc(S(=O)(=O)N3CCOCC3)ccc21,0,-1,0,0,0,12*
Cc1ccc(NC(=O)O/N=C/c2ccc(F)cc2)cc1,4,-1,2,-1,1,.
CC(=O)Nc1ccc(-c2cc3ccccc3o2)cc1,10,0.9*,5,4.5*,3,-1
CCOc1ccc(NC(=O)CSc2nnc(N)s2)c([N+](=O)[O-])c1,-3,-2,-1,2,0,9.8*
COc1nc(NCCO)nc(Nc2ccc([N+](=O)[O-])cc2)n1,2,-1,-1,0,-1,1

# From PubChem
